Potency and max response data for twelve compounds are collected here from PubChem BioAssay (Tox21).

Structures are written as SMILES. Unmarked numbers belong to inactive results. Inconclusive results are not listed. Calls of active or inactive are those of the source. Calls follow the shape of the dose curve; as a rule, active = well fitted curve in the direction sought with a large enough effect in the repeat runs; inconclusive = weak or mixed curves; inactive = no such curve, though single readings can be large; an effect the other way counts as inactive or inconclusive.

Test [1] in a line: qHTS RealTime-Glo MT Cell Viability Assay in HEK293 cells - 16 hour (AID 1224872). Also: top concentration of the series differs between compounds; nearly all actives have a fitted effect of over 50% in size. The gist of the method:
(§1)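 Homogeneous bioluminescent viability format in HEK293 cells (600 cells/well). Following 5 h at 37 C/5% CO2, 23 nL compound was pintooled; the signal was measured repeatedly during 40 h incubation.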

Test [2] can be described thus: qHTS RealTime-Glo MT Cell Viability Assay in HepG2 cells - 8 hour (AID 1224873). Also: nearly all actives have a fitted effect of over 55% in size. The gist of the method:
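HepG2 cells mixed with RealTime-Glo MT reagents (NanoLuc plus cell-permeant prosubstrate) were seeded at 600 cells/well, incubated 5 h at 37 C/5% CO2, then pinned with compounds in DMSO; nonlytic luminescence tracked viability during 40 h treatment.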

Test [3] is described as follows: qHTS RealTime-Glo MT Cell Viability Assay in HEK293 cells - 40 hour (AID 1224874). Also: nearly all actives have a fitted effect of over 50% in size. Also: potency is read from the fitted curve at half-maximal effect. The conditions noted are these: RealTime-Glo luminescence; max response: stronger effect = lower value. The procedure, abridged:
(§2)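 Luminescence, which tracks viable cell number through reduction of the prosubstrate to a NanoLuc substrate, was read over continuous 37 C culture. Cells (600/well) were premixed with reagent and rested 5 h before 23 nL of compound in DMSO was pinned.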

Test [4] can be described thus: A CellTox Green Cytotoxicity Assay to monitor cytotoxicity in HEK293 cells - 24 hour (AID 1224875). Also: series mostly up to about 77 µM; nearly all actives have a fitted effect of over 45% in size. The procedure, abridged:
(§3)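 Fluorescence from a DNA-binding dye excluded by viable cells was measured repeatedly in the same HEK293 wells (600 cells/well) during continuous compound exposure at 37 C. Each assay gives one read point: 0, 8, 16, 24, 32 or 40 h.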

Test [5] in a line: A CellTox Green Cytotoxicity Assay to monitor cytotoxicity in HepG2 cells - 16 hour (AID 1224876). Also: nearly all actives have a fitted effect of over 45% in size. The procedure, abridged: (§4)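 Real-time cytotoxicity: fluorescence of a cell-impermeant cyanine dye binding DNA of dead HepG2 cells, measured repeatedly (0–40 h) during compound exposure at 37 C. Cells seeded 600/well with reagent, dosed after 5 h.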
Test [6] in a line: qHTS RealTime-Glo MT Cell Viability Assay in HepG2 cells - 32 hour (AID 1224877). Also: nearly all actives have a fitted effect of over 55% in size. The gist of the method: (§5)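 Cell number in HepG2 cultures estimated from NanoLuc luminescence generated by metabolic reduction of a prosubstrate by living cells. The homogeneous, nonlytic format allowed repeated reads at 0, 8, 16, 24, 32 and 40 h of compound exposure.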
(qHTS replaces the single test concentration by a dilution series.)

Test [7] in a line: A CellTox Green Cytotoxicity Assay to monitor cytotoxicity in HepG2 cells - 24 hour (AID 1224878). Also: nearly all actives have a fitted effect of over 45% in size. Also: potency is read from the fitted curve at half-maximal effect. The procedure, abridged:
as §4

Test [8] in a line: A CellTox Green Cytotoxicity Assay to monitor cytotoxicity in HepG2 cells - 40 hour (AID 1224879). Also: nearly all actives have a fitted effect of over 40% in size. Also: potency is read from the fitted curve at half-maximal effect. The procedure, abridged: as §4
Test [9] is described as follows: qHTS RealTime-Glo MT Cell Viability Assay in HEK293 cells - 0 hour (AID 1224880). Also: top concentration of the series differs between compounds; nearly all actives have a fitted effect of over 45% in size. The procedure, abridged: as §2
Test [10] is described as follows: A CellTox Green Cytotoxicity Assay to monitor cytotoxicity in HepG2 cells - 0 hour (AID 1224882). Also: nearly all actives have a fitted effect of over 35% in size. The procedure, abridged:
as §4

Test [11] is described as follows: A CellTox Green Cytotoxicity Assay to monitor cytotoxicity in HepG2 cells - 32 hour (AID 1224883). Also: nearly all actives have a fitted effect of over 50% in size. Also: potency is read from the fitted curve at half-maximal effect. The procedure, abridged:
as §4

Test [12] is described as follows: qHTS RealTime-Glo MT Cell Viability Assay in HepG2 cells - 16 hour (AID 1224885). Also: nearly all actives have a fitted effect of over 50% in size. The gist of the method:
as §5

Test [13] is described as follows: qHTS RealTime-Glo MT Cell Viability Assay in HEK293 cells - 24 hour (AID 1224886). The gist of the method:
as §1

A short description of test [14]: qHTS RealTime-Glo MT Cell Viability Assay in HEK293 cells - 8 hour (AID 1224887). The procedure, abridged: as §2
Test [15] is described as follows: A CellTox Green Cytotoxicity Assay to monitor cytotoxicity in HEK293 cells - 16 hour (AID 1224888). Also: nearly all actives have a fitted effect of over 35% in size. The gist of the method:
as §3

The nature of test [16]: qHTS RealTime-Glo MT Cell Viability Assay in HepG2 cells - 0 hour (AID 1224889). Also: nearly all actives have a fitted effect of over 50% in size. The procedure, abridged:
as §5

Test [17] in a line: A CellTox Green Cytotoxicity Assay to monitor cytotoxicity in HepG2 cells - 8 hour (AID 1224890). Also: nearly all actives have a fitted effect of over 45% in size. The gist of the method: as §4
Test [18] in a line: qHTS assay to identify small molecule antagonists of the estrogen receptor alpha (ER-alpha) signaling pathway using the BG1 cell line in the presence of 0.1 nM 17-beta-estradiol - cell viability counter screen (AID 1259241). Also: nearly all actives have a fitted effect of over 40% in size. The gist of the method: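 Viability in VM7Luc4E2 cells after 22 hr compound exposure under 0.1 nM 17beta-estradiol stimulation, by CellTiter-Fluor.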
A short description of test [19]: A CellTox Green Cytotoxicity Assay to monitor cytotoxicity in HEK293 cells - 32 hour (AID 1224881). Also: nearly all actives have a fitted effect of over 40% in size. The gist of the method: as §3
The nature of test [20]: A CellTox Green Cytotoxicity Assay to monitor cytotoxicity in HEK293 cells - 8 hour (AID 1224884). Also: nearly all actives have a fitted effect of over 35% in size. The gist of the method: as §3
% is scaled to controls: 0 for no effect and ±100 for the full control effect.

Take `O=C(O)CCCCCCC(=O)O`: the Potency entry in [1], in [2], in test [4], in [5], in test [6] and in test [7] was “inactive” in each case. Besides, the Potency entry in test [8], in [9], in [10], in [11], in test [12] and in test [13] was “inactive” each time. Besides, the Potency entry in test [14], in test [15], in test [16], in test [17] and in test [18] was “inactive” in each case. In addition, the max response in [3] is 12.4%.

Consider `CCC1CCCCC1`, for which the Potency result in test [1], in test [2], in [4], in test [5], in test [6] and in test [7] was “inactive” throughout. For the same compound, the Potency result in [8], in [9], in test [19], in test [10], in test [11] and in test [20] was “inactive” throughout. In addition, the Potency result in test [12], in test [14], in test [15], in [16], in [17] and in test [18] was “inactive” throughout. Further, the max response in [3] was -1.07%.

Turning to `CC1=CCC(=O)O1`, the Potency entry in [1], in test [2], in [4], in test [5], in test [6] and in test [7] was “inactive” in each case. The Potency result in test [8], in test [9], in test [19], in test [11], in test [20] and in test [12] was “inactive” in each case. The Potency entry in test [13], in test [14], in [15], in test [16] and in test [18] was “inactive” each time. The max response in test [3] was 8.04%.

Turning to `c1ccc2c(c1)CCC2`, the Potency result in [1], in test [2], in test [4], in [5], in test [6] and in test [7] was “inactive” throughout. Further, the Potency result in test [8], in [9], in [19], in test [10], in [11] and in [20] was “inactive” in each case. The Potency result in [12], in test [14], in test [15] and in [18] was “inactive” in each case. In [3], the max response was 5.18%.

In the case of `OCCCS`, the Potency result in test [1], in [2], in test [5], in test [6], in [7] and in [8] was “inactive” each time. Also, the Potency entry in test [9], in [19], in test [10], in test [11], in [20] and in [12] was “inactive” each time. The Potency result in test [14], in test [15], in [16], in [17] and in [18] was “inactive” each time. In addition, the max response in test [3] was 7.88%.

As to `Cc1cccc(C)n1`, the Potency result in test [1], in test [2], in test [5], in test [6], in test [7] and in test [8] was “inactive” throughout. Further, the Potency entry in test [9], in [19], in test [10], in test [11], in test [20] and in test [12] was “inactive” throughout. Besides, the Potency result in test [14], in test [15], in test [16], in test [17] and in [18] was “inactive” throughout. Further, in test [3], the max response was -0.971%.

As for `CCCC(C)CCC(C)=O` (stereo not given), the Potency entry in [1], in [2], in test [5], in test [6], in [7] and in test [8] was “inactive” throughout. The Potency entry in [9], in [19], in test [10], in [11], in test [20] and in [12] was “inactive” throughout. The Potency entry in test [13], in [14], in [15], in test [17] and in [18] was “inactive” throughout. The max response in test [3] was 12.6%.

Take `CC(=O)OC1CCCCC1`: the Potency result in [1], in test [2], in test [5], in test [6], in test [7] and in [8] was “inactive” each time. In addition, the Potency result in [9], in test [19], in [10], in [11], in test [20] and in test [12] was “inactive” throughout. In addition, the Potency entry in test [13], in test [14], in test [15], in [16], in test [17] and in [18] was “inactive” in each case. The max response in test [3] is -7.58%.

In the case of `[O]=[Zr]`, the Potency entry in test [1], in [2], in [4], in test [6], in test [7] and in test [8] was “inactive” each time. Further, the Potency result in test [9], in test [19], in test [10], in [11], in test [20] and in [12] was “inactive” in each case. Moreover, the Potency result in test [13], in test [14], in test [15], in test [16], in test [17] and in test [18] was “inactive” each time. Besides, the max response in test [3] was 1.9%.

With `O=CC1CC1`, the Potency entry in test [1], in [2], in test [4], in test [6], in test [7] and in [8] was “inactive” each time. For the same compound, the Potency entry in [9], in [19], in test [10], in test [11], in test [20] and in test [12] was “inactive” in each case. Moreover, the Potency entry in test [13], in test [14], in test [15], in test [16] and in [18] was “inactive” each time. In addition, in test [3], the max response is 12%.

Consider `CN(C)CCCN1c2ccccc2CCc2ccccc21`, for which the Potency entry in [1], in test [2], in test [4], in [6], in test [10] and in test [20] was “inactive” in each case. Further, the Potency result in test [12], in test [13], in test [14], in test [15] and in test [18] was “inactive” in each case. The Potency in test [3] is 54.9 µM (active); in test [7] it was 49 µM (active); in test [8], 54.9 µM (active); in test [11], 54.9 µM (active).

As to `COC(=O)CC(C)CCC=C(C)C` (stereo not given), the Potency entry in [1], in [2], in test [5], in test [6], in test [7] and in test [8] was “inactive” each time. For the same compound, the Potency result in test [9], in test [19], in test [10], in [11], in test [20] and in [12] was “inactive” each time. Moreover, the Potency entry in test [13], in [14], in test [15], in test [17] and in [18] was “inactive” each time. The max response in test [3] is 7.75%.
